According to PubChem BioAssay (NCI):
Several values for one entry are separate records, joined by “and”; a condition that tells them apart may be missing. Equal entries are not always repeated. This is part of a sample that, as a whole, favours compounds with a hit. Of some 79,000 tested, about 15% had one in any assay. Some compounds were tested as several samples or in several runs, with calls that do not always agree. Activity calls are given as the source filed them. Cut-off read from the data, not from the text of the source: active = growth inhibition above about 70%; inactive = the rest.

Assay: NCI Yeast Anticancer Drug Screen. Data for the sgs1 mgt1 strain (AID 161);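 note: 0% = growth of cultures given vehicle only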
Details: S. cerevisiae sgs1 mgt1 strain, stronger effect = higher value
Protocol: Growth inhibition of yeast strains with defined genetic alterations is measured as a screen for potential anti-cancer activity. Selected strains with alterations in DNA damage repair or cell cycle control were exposed to compounds and growth inhibition was measured relative to vehicle treated controls. The strain used in this assay is sgs1 mgt1

[1] = at 5.0 µM (retest, dose inferred, filed as 0.5)
[2] = at 50.0 µM (retest, dose inferred, filed as 5.0)

Structure (SMILES) | growth inhibition [1] | growth inhibition [2] | growth inhibition (at 50.0 µM)
CSc1ncnc2c1ncn2C1OC(CO)C(O)C1O (configuration not stated) | -5% (inactive) | 1% (inactive) | 3.1% (inactive) and -2.35% (inactive)
CCCCCCCCCCCCSC(=NC)NC | 80% (active) and 65% (inactive) | 99% (active) | 99.4% (active) and 99.1% (active)
Cc1cc(N)c(S)cc1C | 1% (inactive) | 44% (inactive) and 37% (inactive) | 21.3% (inactive) and 50.4% (inactive)
CC1=CC(C)=Nc2ccc(Cl)cc2N1 | -4% (inactive) | -1% (inactive) | -5.1% (inactive) and 41% (inactive)
CCSSC(=Nc1ccccc1)OCC(C)C | 47% (inactive) | 97% (active) | 71.8% (active)
O=C(C(=Cc1ccccc1)C(=O)c1ccccc1)c1ccccc1 | 50% (inactive) | 95% (active) | 89.5% (active) and 18.9% (inactive)
COc1cccc(NC(=S)C(C#N)C(=O)Nc2cccc(C(F)(F)F)c2)c1 (configuration not stated) | 52% (inactive) | 91% (active) | 85.5% (active)
Cc1cc(=O)[nH]c2ccc(Cc3ccc(N)cc3)cc12 | 15% (inactive) | 27% (inactive) | 14.6% (inactive) and 1.2% (inactive)
O=c1cc[nH]c2ccccc12 | 16% (inactive) | 64% (inactive) | -6.85% (inactive) and 7.5% (inactive)
OC(CF)(c1ccc(Cl)cc1)c1ccc(Cl)cc1 | 6% (inactive) | 91% (active) | 92.8% (active)
Cn1c2ccccc2c(=O)c2ccccc21 | -5% (inactive) | 9% (inactive) | -17.4% (inactive) and 18.6% (inactive)
OCC1OC(n2cnc3c(=S)nc[nH]c32)C(O)C1O (configuration not stated) | 0% (inactive) | 5% (inactive) | 6.65% (inactive) and -21.8% (inactive)
CC1(c2ccccc2)c2ccccc2N(c2ccccc2)C(=O)C1O (configuration not stated) | 97% (active) | 99% (active) | 8.35% (inactive) and 99.6% (active)
O=[N+]([O-])c1cc2c(cc1S(=O)(=O)O)C1C(C3C2C2(Cl)C(Cl)=C(Cl)C3(Cl)C2(Cl)Cl)C2(Cl)C(Cl)=C(Cl)C1(Cl)C2(Cl)Cl (configuration not stated) | 22% (inactive) | 41% (inactive) | 72.5% (active)
